Activity calls are given as the source filed them. Rule for the calls: active = hit-call score of the fitted dose curve at least 0.9, where 1 is the maximum; inactive = score below 0.9.
Columns and labels:
Conditions in all cases: mRNA level, 48 h; actives raise or lower the signal
CYP2C8 (gene 1558) = test: LTEA_HepaRG_CYP2C8: Life Technologies and Expression Analysis (LTEA) Assay for CYP2C8 using HepaRG (AID 2283483)
Outline: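 HepaRG (human liver line), 48 h chemical exposure, 8-pt half-log series from 100 uM, 0.5% DMSO vehicle. Readout: CYP2C8 transcript by qRT-PCR, housekeeping-normalized. Bidirectional fit vs DMSO baseline.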

CYP2C9 (gene 1559) = test: LTEA_HepaRG_CYP2C9: Life Technologies and Expression Analysis (LTEA) Assay for CYP2C9 using HepaRG (AID 2283484)
Outline: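 HepaRG, 48 h dosing, 8-pt half-log series, top 100 uM, 0.5% DMSO vehicle. Read-out: CYP2C9 transcript by TaqMan qRT-PCR, housekeeping-normalized (ACTB/GAPDH/POLR2A). Gain or loss fitted vs DMSO baseline.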

CYP2E1 (gene 1571) = test: LTEA_HepaRG_CYP2E1: Life Technologies and Expression Analysis (LTEA) Assay for CYP2E1 using HepaRG (AID 2283485)
Outline: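 Assay uses 48 h exposure of HepaRG hepatic cells, eight concentrations to 100 uM. Expression of CYP2E1 is quantified by TaqMan qRT-PCR with ACTB, GAPDH and POLR2A normalization; curves fitted in both directions relative to vehicle.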

CYP4A11 (gene 1579) = test: LTEA_HepaRG_CYP4A11: Life Technologies and Expression Analysis (LTEA) Assay for CYP4A11 using HepaRG (AID 2283486)
Outline: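 Readout is CYP4A11 mRNA induction or suppression (qRT-PCR, ACTB/GAPDH/POLR2A normalization) in human HepaRG cells after 48 h chemical treatment, concentrations to 100 uM in 0.5% DMSO, fitted bidirectionally against vehicle.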

[1] = read-out: DNA damage-inducible transcript 3 (DDIT3), DDIT3 (gene 1649); test: LTEA_HepaRG_DDIT3: Life Technologies and Expression Analysis (LTEA) Assay for DNA damage-inducible transcript 3 (DDIT3) using HepaRG (AID 2283488)
Outline: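 Eight-point concentration-response (100 uM highest, half-log dilutions) in HepaRG, 48 h, duplicate wells. Endpoint: qRT-PCR mRNA, normalized (ACTB, GAPDH, POLR2A), bidirectional fitting with DMSO as baseline.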

[2] = read-out: Early growth response protein 1 (EGR1) transcription factor, EGR1 (gene 1958); test: LTEA_HepaRG_EGR1: Life Technologies and Expression Analysis (LTEA) Assay for Early growth response protein 1 (EGR1) transcription factor using HepaRG (AID 2283490)
Outline: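 HepaRG, 48 h exposure, 8-pt half-log series from 100 uM, 0.5% DMSO vehicle; EGR1 transcript by TaqMan qRT-PCR (Fluidigm array), housekeeping-normalized; bidirectional fit relative to DMSO baseline.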

[3] = read-out: Ezrin (EZR), EZR (gene 7430); test: LTEA_HepaRG_EZR: Life Technologies and Expression Analysis (LTEA) Assay for Ezrin (EZR) using HepaRG (AID 2283491)
Outline: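 EZR transcript levels came from Fluidigm qRT-PCR and were normalized to three housekeeping genes after 48 h chemical exposure of HepaRG cells. Dosing used an 8-point half-log series with a 100 uM top concentration in 0.5% DMSO, tested in duplicate; both directions were fitted versus vehicle.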

[4] = read-out: Cytochrome P450 3A7 (Homo sapiens) (UniProt P24462); test: LTEA_HepaRG_CYP3A7: Life Technologies and Expression Analysis (LTEA) Assay for CYP3A7 using HepaRG (AID 2283492)
Outline: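 Cells were thawed, plated, cultured 48 h, then treated for a further 48 h with chemicals (eight-point half-log series from 100 uM, 0.5% DMSO). RNA was isolated and CYP3A7 expression quantified by qRT-PCR normalised to ACTB, GAPDH and POLR2A.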

CYP3A5 (gene 1577) = test: LTEA_HepaRG_CYP3A5: Life Technologies and Expression Analysis (LTEA) Assay for CYP3A5 using HepaRG (AID 2283493)
Outline: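 Readout was CYP3A5 mRNA by qRT-PCR. HepaRG cultures were exposed for 48 h in serum-free induction medium to chemicals at up to 100 uM, and responses were fitted in both directions relative to DMSO vehicle.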

[5] = read-out: Fatty Acid-Binding Protein 1 (FABP1), FABP1 (gene 2168); test: LTEA_HepaRG_FABP1: Life Technologies and Expression Analysis (LTEA) Assay for Fatty Acid-Binding Protein 1 (FABP1) using HepaRG (AID 2283494)
Outline: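 qRT-PCR readout of FABP1 transcript (normalized to three housekeeping genes) after 48 h chemical exposure of HepaRG cells; eight concentrations, half-log steps, max 100 uM, 0.5% DMSO vehicle; gain or loss fitted relative to DMSO baseline.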

[6] = read-out: Cytochrome P450 4A22 (Homo sapiens) (UniProt Q5TCH4); test: LTEA_HepaRG_CYP4A22: Life Technologies and Expression Analysis (LTEA) Assay for Cytochrome P450 4A22 (CYP4A22) using HepaRG (AID 2283495)
Outline: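 Cryopreserved HepaRG cells, plated and cultured 48 h, then switched to serum-free induction medium and treated 48 h (duplicates, up to 100 uM, half-log steps, 0.5% DMSO). Expression change of CYP4A22 was fitted bidirectionally against vehicle.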

[7] = read-out: Cytochrome P450 7A1 (Homo sapiens) (UniProt P22680); test: LTEA_HepaRG_CYP7A1: Life Technologies and Expression Analysis (LTEA) Assay for Cytochrome P450 7A1 (CYP7A1) using HepaRG (AID 2283496)
Outline: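 Using 0.5% DMSO as vehicle and baseline, chemicals were tested in duplicate over an 8-point range from 100 uM on HepaRG cells for 48 h; qRT-PCR signals were normalised to ACTB, GAPDH and POLR2A.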

[8] = read-out: Glutathione S-Transferase (GSTA2), GSTA2 (gene 2939); test: LTEA_HepaRG_GSTA2: Life Technologies and Expression Analysis (LTEA) Assay for Glutathione S-Transferase (GSTA2) using HepaRG (AID 2283497)
Outline: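 qRT-PCR readout of GSTA2 transcript, normalized to three housekeeping genes, fitted bidirectionally against 0.5% DMSO baseline. Differentiated HepaRG cells received compound for 48 h at 8 concentrations (top 100 uM, half-log steps).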

[9] = read-out: Glutamate-cysteine ligase catalytic (GCLC), GCLC (gene 2729); test: LTEA_HepaRG_GCLC: Life Technologies and Expression Analysis (LTEA) Assay for Glutamate-cysteine ligase catalytic (GCLC) using HepaRG (AID 2283498)
Outline: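 HepaRG, 48 h exposure, 8-pt half-log series from 100 uM, 0.5% DMSO vehicle; TaqMan qRT-PCR for GCLC mRNA, housekeeping-normalized; bidirectional curve fit vs DMSO baseline.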

[10] = read-out: growth arrest and DNA damage 45 (GADD45G), GADD45G (gene 10912); test: LTEA_HepaRG_GADD45G: Life Technologies and Expression Analysis (LTEA) Assay for growth arrest and DNA damage 45 (GADD45G) using HepaRG (AID 2283499)
Outline: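 Human hepatic HepaRG line treated 48 h with chemicals (eight concentrations, half-log steps from 100 uM); transcript induction or repression of GADD45G scored by qRT-PCR versus DMSO vehicle.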

[11] = read-out: Glutamate-cysteine ligase regulatory (GCLM), GCLM (gene 2730); test: LTEA_HepaRG_GCLM: Life Technologies and Expression Analysis (LTEA) Assay for Glutamate-cysteine ligase regulatory (GCLM) using HepaRG (AID 2283500)
Outline: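 In this multiplexed HepaRG gene-expression assay, GCLM mRNA change after 48 h treatment (8 concentrations, max 100 uM) was scored against DMSO by bidirectional curve fitting.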

[12] = read-out: Glutathione S-transferase M3 (GSTM3), GSTM3 (gene 2947); test: LTEA_HepaRG_GSTM3: Life Technologies and Expression Analysis (LTEA) Assay for Glutathione S-transferase M3 (GSTM3) using HepaRG (AID 2283501)
Outline: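 Changes in GSTM3 expression, an oxidative-stress marker, were scored by bidirectional curve fitting against 0.5% DMSO vehicle. Human HepaRG cultures received chemicals for 48 h in duplicate, highest concentration 100 uM with half-log dilutions.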

[13] = read-out: Heat shock 70 kDa protein 1 (HSPA1A), gene 3303; test: LTEA_HepaRG_HSPA1A: Life Technologies and Expression Analysis (LTEA) Assay for Heat shock 70 kDa protein 1 (HSPA1A) using HepaRG (AID 2283502)
Outline: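 An oxidative-stress marker readout: HepaRG cells treated 48 h in duplicate with an eight-point series (highest 100 uM) had HSPA1A mRNA quantified by TaqMan qRT-PCR. Activity was fitted in both directions using 0.5% DMSO as baseline.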

[14] = read-out: Pro-epidermal growth factor (Homo sapiens) (UniProt P01133); test: LTEA_HepaRG_EGF: Life Technologies and Expression Analysis (LTEA) Assay for Epidermal growth factor (EGF) using HepaRG (AID 2283489)
Outline: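 EGF expression changes in human HepaRG cells are scored by bidirectional fitting relative to 0.5% DMSO controls. Chemicals are tested at eight half-log concentrations up to 100 uM for 48 h in serum-free induction medium.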

Measured: AC50

Chain of Cytochrome P450 3A7 (Homo sapiens) (P24462 whole entry, looked up): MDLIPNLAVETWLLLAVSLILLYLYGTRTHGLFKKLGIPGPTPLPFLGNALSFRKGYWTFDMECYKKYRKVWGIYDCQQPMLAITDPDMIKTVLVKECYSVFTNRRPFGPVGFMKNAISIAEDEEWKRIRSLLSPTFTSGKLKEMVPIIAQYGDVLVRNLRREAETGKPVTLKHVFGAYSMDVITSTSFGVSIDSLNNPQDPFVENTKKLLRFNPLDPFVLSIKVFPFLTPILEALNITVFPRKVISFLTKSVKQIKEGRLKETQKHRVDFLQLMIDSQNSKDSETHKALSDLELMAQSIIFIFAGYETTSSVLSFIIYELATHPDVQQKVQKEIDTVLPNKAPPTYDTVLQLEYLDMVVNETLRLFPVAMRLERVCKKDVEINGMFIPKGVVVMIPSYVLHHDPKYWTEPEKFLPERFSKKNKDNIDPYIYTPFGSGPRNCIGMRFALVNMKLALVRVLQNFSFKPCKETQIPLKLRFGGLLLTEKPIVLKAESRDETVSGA

CC1COC(Cn2cncn2)(c2ccc(Oc3ccc(Cl)cc3)cc2Cl)O1 (stereo unspecified)
active: CYP2C8 (gene 1558) 9.46 µM | CYP2C9 (gene 1559) 15.7 µM | CYP2E1 (gene 1571) 8.67 µM | CYP4A11 (gene 1579) 12.9 µM | [1] 12 µM | [2] 63.2 µM | [3] 0.479 µM | CYP3A5 (gene 1577) 84.1 µM | [5] 23.3 µM | [6] 15.5 µM | [7] 13.8 µM | [8] 19.7 µM | [10] 12.2 µM | [13] 87.2 µM
inactive: [4] | [9] | [11] | [12]

C=CC1(C)OC(=O)N(c2cc(Cl)cc(Cl)c2)C1=O (stereo unspecified)
active: CYP2C8 (gene 1558) 16.7 µM | [4] 20.8 µM
not listed: CYP2E1 (gene 1571)
inactive: all other assays above

CCCC1COC(Cn2cncn2)(c2ccc(Cl)cc2Cl)O1 (stereo unspecified)
inactive: [2] | [3] | CYP3A5 (gene 1577) | [9]
active: CYP2C8 (gene 1558) 36.4 µM | CYP2C9 (gene 1559) 34.8 µM | CYP2E1 (gene 1571) 13.5 µM | CYP4A11 (gene 1579) 34.7 µM | [1] 30.7 µM | [4] 29.5 µM | [5] 36.3 µM | [6] 31.7 µM | [7] 60.9 µM | [8] 37 µM | [10] 35.6 µM | [11] 50 µM | [12] 64.5 µM | [13] 90.5 µM

COC(=O)C(C)Oc1ccc(Oc2ccc(Cl)cc2Cl)cc1 (stereo unspecified)
active: CYP4A11 (gene 1579) 12.7 µM | [4] 27.3 µM | [6] 12.7 µM | [8] 74.4 µM
not listed: CYP2E1 (gene 1571) | [14]
inactive: all other assays above

COC(=O)C=C(C)OP(=O)(OC)OC
active: [2] 50 µM | [7] 14.7 µM
not listed: CYP2E1 (gene 1571) | [14]
inactive: all other assays above

CC(C)Oc1cc(-n2nc(C(C)(C)C)oc2=O)c(Cl)cc1Cl
inactive: [2] | [3] | [4] | CYP3A5 (gene 1577) | [12] | [13]
active: CYP2C8 (gene 1558) 86.3 µM | CYP2C9 (gene 1559) 82.3 µM | CYP4A11 (gene 1579) 45.6 µM | [1] 77.7 µM | [5] 19.4 µM | [6] 50 µM | [7] 33.3 µM | [8] 80.8 µM | [9] 86.2 µM | [10] 77.8 µM | [11] 50 µM

N#Cc1cc(Br)c(O)c(Br)c1
inactive: [3]
active: CYP2C8 (gene 1558) 25.3 µM | CYP2C9 (gene 1559) 14.4 µM | CYP4A11 (gene 1579) 26.6 µM | [1] 68.3 µM | [2] 10 µM | [4] 11.3 µM | CYP3A5 (gene 1577) 9.58 µM | [5] 13 µM | [6] 25 µM | [7] 19.1 µM | [8] 22 µM | [9] 10.3 µM | [10] 71.4 µM | [11] 1.34 µM | [12] 10.7 µM | [13] 10.6 µM

CC(C)(C)c1ccc(CSc2cnn(C(C)(C)C)c(=O)c2Cl)cc1
inactive: [9] | [12] | [13]
active: CYP2C8 (gene 1558) 22.5 µM | CYP2C9 (gene 1559) 13.4 µM | CYP4A11 (gene 1579) 1.75 µM | [1] 2.06 µM | [2] 1.12 µM | [4] 1.05 µM | CYP3A5 (gene 1577) 2.11 µM | [5] 2.8 µM | [6] 1.74 µM | [7] 26.1 µM | [8] 8.51 µM | [10] 2.07 µM | [11] 4.86 µM

CN(C)C(=S)SSC(=S)N(C)C
not listed: CYP2E1 (gene 1571) | [14]
inactive: all other assays above

CC1=C(C(=O)Nc2ccccc2)SCCO1
active: [5] 50 µM | [7] 35.7 µM | [10] 61.8 µM
not listed: CYP2E1 (gene 1571) | [14]
inactive: all other assays above

C=CCC1=C(C)[C@@H](OC(=O)[C@@H]2[C@@H](C=C(C)C)C2(C)C)CC1=O
active: CYP4A11 (gene 1579) 88.3 µM | [5] 50 µM | [6] 83.9 µM
not listed: CYP2E1 (gene 1571) | [14]
inactive: all other assays above

CNC(=O)ON=CC(C)(C)SC
not listed: CYP2E1 (gene 1571) | [14]
inactive: all other assays above
